# Assay results: ChEMBL document CHEMBL4513216, “Probing the Open Global Health Chemical Diversity Library for Multistage-Active Starting Points for Next-Generation Antimalarials” (ACS Infect Dis, 2020)
# Out of some 69,000 compounds screened, about 8,600 (12%) showed an effect of 50% or more. The sample holds strong results, similar compounds and a random draw of the others, so the mix is not that of the screen.
# System: Plasmodium berghei
# Assay: Screen against P. berghei liver stage (PbLuc), transformed with Luciferase, at 10uM
# Assay type: functional, HepG2
# Conditions: tested at 10 uM
row,Structure (SMILES),INHIBITION [%]
1,CN1CCCN(C(=O)c2csc(-c3ccc(C(F)(F)F)cc3)n2)CC1,42.3
2,Cc1cnn(CCNCc2ccccc2OCc2ccccn2)c1,-15.5
3,O=C1NC[C@H]2CN(Cc3ccccn3)CCN12,-17.2
4,O=C([C@H]1CCCO1)N1CCC2(CC1)Cc1ccccc1CNC2=O,7.7
5,CC(=O)N(C)Cc1ccccc1NC(=O)c1cnn(C)c1C,-18.7
6,CCn1cc(CN2CCCC(CO)(CCc3ccccc3)C2)c(C)n1 (configuration not stated),53.1
7,Fc1cnc(N2CC[C@@H]3CN(Cc4ccncc4)CCO[C@@H]3C2)nc1,8.85
8,CC(C)N1CCOC(CC(=O)N2CCCN(Cc3cccs3)CC2)C1 (configuration not stated),28.5
9,CN1CCN(Cc2cccnc2)C(=O)C12CCN(Cc1ccco1)CC2,32.1
10,C=C(C)COc1cccc(C(=O)N2CCC3(CCOCC3)CC2)c1,52.6
11,Cc1nn(C)c(N2CCOCC2)c1CNC1CCc2cc(F)ccc21 (configuration not stated),6
12,CCc1cccc(N2CCC(NC(=O)c3ccco3)CC2)c1,91.4
13,CCn1cc(Cl)c(C(=O)Nc2ccc3c(c2)C(C)(C)C(=O)N3C)n1,20.9
14,COCCN1C[C@H](NC(=O)CCC(F)(F)F)[C@@H](C(C)C)C1,30.9
15,CC(C)NC(=O)C1CCC2(CCN(c3ncccn3)CC2)CO1 (configuration not stated),15.7
16,CCn1cnc(NC(=O)N2CCCC(c3ccccc3)CC2)n1 (configuration not stated),22.4
17,CCC(=O)N1C[C@@H]2CCN(c3cnccn3)C[C@@H]2C1,-18.4
18,Cc1cnc(CN(C)C2CCN(CC(=O)Nc3nccs3)C2)o1 (configuration not stated),9.14
19,Cn1ncc2c1CCCC2NCc1cc(Br)cs1 (configuration not stated),31.1

row,Structure (SMILES),INHIBITION [%]
1,O=C(c1cccnc1)N1CCC[C@]2(C[C@H](Oc3ncccc3F)CO2)C1,-7.59
2,FC(F)Oc1ccc(CN2CCOC3(CCOCC3)C2)cc1Cl,38
3,O=C(O)c1ccc(=O)n(CC(c2ccc(Cl)cc2)N2CCCCCC2)c1 (configuration not stated),10.8
4,O=C(c1cnccn1)N1C[C@@H]2CN(Cc3cccnc3)CCO[C@@H]2C1,22.5
5,Cc1nccn1CCC1CCCCN1C(=O)c1ccc2[nH]nnc2c1 (configuration not stated),-5.29
6,N#Cc1cccc(CN2C(=O)c3ccccc3CS2(=O)=O)c1,-0.85
7,O=C(C1CCOCC1)N1CCO[C@H]2[C@@H](OCC3CC3)CC[C@@H]21,-19.8
8,COC1C[C@@H]2CN(C(=O)c3cc4ccc(F)cc4[nH]3)C[C@@H]2C1 (some centres not stated),-36.1
9,CCN1C(=O)CCC12CCN(C(=O)c1ccco1)CC2,27.2
10,CN(C)c1ccc(C(CNS(=O)(=O)c2cccs2)N2CCCC2)cc1 (configuration not stated),67.6
11,Cc1cccn2cc(CNS(=O)(=O)N3CCOCC3)nc12,19.8
12,O=C(CCc1cccs1)Nc1ccnn1C1CCS(=O)(=O)C1 (configuration not stated),22.6
13,O=C(NC(c1ccccc1)c1cccnc1)C1CC1 (configuration not stated),25.8
14,CN1CCC(O)(CCNC(=O)[C@@]23CNC[C@@H]2CN(C2CCCC2)C3)CC1,62.9
15,Cc1ccsc1C(=O)N1CC[C@@H](N(C)C)[C@@H]1Cc1cnn(C)c1,36.9
16,COc1cccc(N2C(=O)CC3(CCNCC3)C2=O)c1,22.3
17,Cc1cnc(NC2CCc3c(ccc(=O)n3C)C2)nc1 (configuration not stated),-14.3
18,Cc1noc(NC(=O)c2ccc(Br)s2)n1,85.9
19,Cc1nc(NCC2CC2)nc2c1COCC21CCN(C)C1 (configuration not stated),31.3

row,Structure (SMILES),INHIBITION [%]
1,Cc1ccnc(NC(=O)C(C)Cn2cncn2)c1 (configuration not stated),28.4
2,CN(C)S(=O)(=O)N1CC[C@]2(C[C@H](OCc3ccccn3)CO2)C1,57.1
3,COCC(=O)Nc1ccc2c(c1)C1(CCOCC1)CN2CCF,-4.08
4,O=C([C@H]1COC[C@H]2CN(CC3CC3)C[C@H]21)N1CCOCC1,60
5,O=S1(=O)CCC(S(=O)(=O)c2cccc(S(=O)(=O)N3CCCCCC3)c2)C1 (configuration not stated),50.2
6,Cc1nc(C)c(C(=O)NCC(c2ccccc2Cl)N2CCOCC2)s1 (configuration not stated),62.3
7,CCc1cc(CN(C)C(=O)CN2CC(c3ccccc3)CC2=O)on1 (configuration not stated),9.91
8,O=C(NCc1cn2c(n1)CN(Cc1nccs1)CC2)C1CCC1,11.4
9,Cn1cnnc1C1CCCN(C(=O)c2ccccn2)C1 (configuration not stated),13.6
10,Cc1cnc(N2CCC3(CC2)CC3CN(C)Cc2cccnc2)nc1 (configuration not stated),71.6
11,Cc1ncsc1C(=O)N1CCN(Cc2ccccc2)CC1C (configuration not stated),23.8
12,c1ccc(COC[C@H]2CC[C@H]3[C@H](CCN3Cc3ccco3)O2)nc1,51.3
13,COCCCn1ccc(NCc2ccc(NC(C)=O)cc2)n1,19.7
14,CC(C)N(Cc1cccc(Cl)c1)Cc1nc2c(cnn2C)c(=O)[nH]1,15.6
15,O=C1N[C@H]2OCCC[C@H]2[C@H](c2ccc(C(=O)O)cc2)N1,-1.25
16,CC(C)c1noc(CN(Cc2cccs2)C2CC2)n1,41.8
17,CCCS(=O)(=O)N1C[C@@H]2COC[C@]2(CN2CCOCC2)C1,6.83
18,O=c1[nH][nH]cc1-c1ccnc(NCCc2cccnc2)n1,59
19,O=C(NCc1cncc2c1CCN(Cc1ccccc1)C2)C1CC1,-27.9
